Hsp90 Hop PPI = qHTS Assay for Disrupters of an Hsp90 Co-Chaperone Interaction. AID 595, 2007. AlphaScreen TPR2A-His6 binding biotin-Hsp90 C-terminal peptide. 71,000 tested, 0.44% active. Potency, µM (doses to about 57 µM), for inactives: top-dose activity change, negative = inhibition; active means well fitted curve in either direction with a large enough effect; inconclusive means small, poorly fitted or top-dose-only effect, or another doubt; further: on the % scale 0 is the no-effect control and ±100 the full control effect
Casp1 inh = qHTS Assay for Allosteric/Competitive Inhibitors of Caspase-1; P29466; Caspase-1 enzyme, Ac-WEHD-AFC fluorogenic rate; Potency, µM (series often up to 57.5 µM), inactives show at the highest dose activity change, negative = inhibition, most hits filed as inhibitors; 75,000 tested, 0.03% active; AID 900, 2007;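 further: plate controls were vehicle for no effect and no substrate for full effect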
Casp7 inh = qHTS Assay for Allosteric/Competitive Inhibitors of Caspase-7. recombinant caspase-7, Ac-DEVD-AFC fluorescence rate. Potency, µM (highest dose often 57.5 µM), inactives show at the top dose activity change, negative = inhibition, usual class: inhibitors. 75,000 tested, 0.02% active. AID 889, 2007; active means well fitted inhibition curve with a large enough effect in the main read-out, with a control signal flat, not every such curve was filed as active; inconclusive means small, poorly fitted or top-dose-only effect, or a change in a side signal; further: % of control where 0% means no effect
Tau filament bind = qHTS Assay for Tau Filament Binding; 71,000 tested, 2% active; Microtubule-associated protein tau (Homo sapiens), P10636; recombinant tau filaments, thioflavin S fluorescence, 15 h; filaments grown with octadecylsulfate alongside compound; AID 596, 2007; Potency, µM (top dose mostly 57.1 µM), for the others: at the top dose activity change, negative = inhibition;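 further: on the % scale 0 is the no-effect control and ±100 the full control effect; actives lower thioflavin S fluorescence by blocking filaments or displacing dye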
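His-tagged recombinant human tau (exons 2, 3, 10; 1 uM final) fibrillized with 30 uM sodium octadecylsulfate, 15 h at 37 C, in pH 7.4 HEPES buffer with 10 uM thioflavine S and 5 mM DTT. Reduced ThS fluorescence (450/510 nm) marks activity.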
15-hLO-2 inh = qHTS Assay for Inhibitors of 15-hLO-2 (15-human lipoxygenase 2); purified 15hLO-2, xylenol orange hydroperoxide absorbance; 110,000 tested, 0.56% active; Polyunsaturated fatty acid lipoxygenase ALOX15B (Homo sapiens), O15296; Potency, µM (doses to about 57.1 µM), without a hit: top-dose activity change, negative = inhibition, hits mostly inhibitors; AID 881, 2007; further: on the % scale 0 is the no-effect control and ±100 the full control effect; nearly all actives have a fitted effect of over 60% in size
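Purified human 15hLO-2 (50 nM final) preincubated with compounds 15 min at room temperature in 25 mM Hepes pH 7.5, 0.01% Triton X-100, then 45 uM arachidonic acid added for 90 min; hydroperoxide detected via ferrous/xylenol orange, 573/405 nm absorbance ratio.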
ALOX15 inhib = qHTS Assay for Inhibitors of 15-hLO (15-human lipoxygenase); Polyunsaturated fatty acid lipoxygenase ALOX15 (Homo sapiens), P16050; Potency, µM (highest dose often 57.1 µM), without a hit: at the highest dose activity change, negative = inhibition, actives largely listed as inhibitors; purified 15hLO-1, xylenol orange hydroperoxide absorbance; 74,000 tested, 1.4% active; AID 887, 2007; further: on the % scale 0 is the no-effect control and ±100 the full control effect; nearly all actives have a fitted effect of over 55% in size
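Purified human 15hLO-1 (40 nM final) in 25 mM Hepes pH 7.5, 0.01% Triton X-100 was preincubated with compound 15 min at room temperature, then reacted 6 min with 50 uM arachidonic acid; hydroperoxide detected by Fe-XO, 573/405 nm absorbance ratio.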
* marks the source's active call; other numbers are inactive results; i = inactive; ? = inconclusive; . = not tested or not shown; [ ] = remark or other dose. Sampled rows, rich in hits. Any-hit rate of the full collection: about 2.4%. Unless noted, the call rests on the fitted dose curve; in most records, active means well fitted curve in the direction sought with a large enough effect; inconclusive means small, poorly fitted or top-dose-only effect, or another doubt; inactive means no such curve, though single readings can be large; an effect the other way counts as inactive or inconclusive. Potency means the concentration at half of the fitted maximal effect.

SMILES	Hsp90 Hop PPI	Casp1 inh	Casp7 inh	Tau filament bind	15-hLO-2 inh	ALOX15 inhib
N#CC(=C1CCCC1)c1nc(-c2ccccc2)cs1	.	.	.	.	-23.1%	.
CCOC(=O)c1sc2nc(N3CCOCC3)c3c(c2c1N)CCN(C)C3	-3.2%	-13.8%	-13.5%	7.94µM*	30.1%	-18.1%
O=C(c1cc(-c2ccco2)on1)N1CCc2ccccc2C1	-14.3%	-3.1%	-12.7%	?	?	15.8µM*
COc1ccc2nc(N3CCCCC3)c(C#N)cc2c1	25.1µM*	.	?	i	2.9%	25.1µM*
O=C(/N=C1\NC(=O)C(F)(C(F)(F)F)S1)NC1CCCCC1 (stereo not drawn)	-5.3%	0.8%	-1.6%	1.7%	-14.0%	10µM*
CC(=O)c1cccc(NC(=O)Nc2cccs2)c1	.	-5.0%	-15.9%	.	-7.9%	?
CCOC(=O)c1sc(NC(=O)CSc2nc3c(c(-c4ccc(OC)cc4)c2C#N)CCCC3)c(C#N)c1C	.	.	.	.	-4.7%	.
O=C(C1CCCN1S(=O)(=O)c1cccc2cccnc12)N1CCc2ccccc21 (stereo not drawn)	-0.4%	1.0%	-2.7%	-7.5%	-5.3%	-2.4%
CCOC(=O)CCCCC(=O)c1[nH]c(=O)[nH]c1CSc1nc(C)cc(C)n1	?	-1.0%	0.8%	5.1%[11.4 µM]	3.8%	5.7%[11.4 µM]
CSc1ccc(CNc2ccc(Cl)cc2)cc1	.	.	.	.	-9.6%	.
COCCNc1ncnc2ccc(-c3ccccc3C(F)(F)F)cc12	-12.5%	2.3%	-3.7%	0.0%	?	25.1µM*
CN(C)c1ccc(-c2ccc3ncnc(NCc4ccccc4)c3c2)cc1	-17.7%	?	-22.5%	2.51µM*	60.7%	-6.4%
CCc1ccc(OCCNC(=O)c2cccs2)cc1	.	.	.	.	0.0%	.
CC(c1ccccc1)C1C(C#N)=C(N)SC(N)=C1C#N (stereo not drawn)	-2.8%	-1.1%	-0.1%	-3.1%	-13.8%	-13.2%
O=C(c1cc2nc(-c3ccco3)cc(C(F)(F)F)n2n1)N1CCN(c2ccccc2)CC1	-16.2%	-11.5%	-18.3%	10µM*	-18.1%	-24.5%
CC(C)N=c1scc(-c2ccco2)n1/N=C/c1ccc(O)c(O)c1	.	.	.	.	12.6µM*	.
O=c1/c(=C/c2ccccn2)sc2nc3ccccc3n12	-3.3%[11 µM]	-5.7%	-6.6%	0.501µM*	-13.1%	1.1%[11.4 µM]
O=C(Cn1cc2c(n1)CCCC2)N1CCCc2ccccc21	-11.7%	-6.0%	1.3%	19.7%	-1.5%	25.1µM*
CCC(CC)C(=O)NCc1ccc2c(c1)cc(C)n2C	-2.5%	-2.1%	-3.2%	-21.3%	-2.3%	-9.4%
O=C(c1cccc(F)c1)N1CCN(C(=O)c2cc(-c3ccc(Cl)cc3Cl)on2)CC1	?	-0.6%	-7.6%	30.3%	3.3%	15.8µM*
O=c1c2ccccc2oc2nc(-c3ccco3)n(Cc3ccccc3)c(=O)c12	0.2%	0.4%	0.1%	20µM*	-2.6%	-5.6%
COc1cc(/C=N/N(C)c2ccccc2)cc(Cl)c1O	.	.	.	.	10µM*	.
COCCN(CCOC)c1nc(C)nc2c1nc(-c1ccccc1)n2CCN(C)C	-4.6%	-2.1%	-0.6%	5.7%	28.7%	25.1µM*
Cc1csc(NC(=O)CSc2nnc(Cc3cccn3C)n2CCc2ccccc2)n1	-25.6%	-1.2%	-5.2%	9.1%	.	12.6µM*
COc1cc(C(=O)Nc2nc3ccc(C)cc3s2)ccc1OCc1c(C)noc1C	.	.	.	.	11.4%	.
SMILES	Hsp90 Hop PPI	Casp1 inh	Casp7 inh	Tau filament bind	15-hLO-2 inh	ALOX15 inhib
Cc1cc(O)c(C(C)(C)C)cc1Sc1cc(C(C)(C)C)c(O)cc1C	-5.7%	-4.9%	-9.6%	20µM*	-16.2%	?
Cc1cc(NC(=O)CSc2c(C)[nH]c3ccccc23)no1	-1.8%	-5.3%	-2.2%	-0.7%	-3.7%	17.2%
CC(C)COc1ccc(CSCCNC(=S)Nc2ccccc2)cc1	.	.	.	.	25.1µM*	.
CCSc1cc(C)nc2c(-c3ccccc3)c(C)nn12	.	.	.	.	6.9%	.
Cc1ccccc1Cn1ccc(NC(=O)c2cc3nc(-c4ccco4)cc(C(F)(F)F)n3n2)n1	-2.4%	?	-18.5%	-26.5%	-11.9%	-3.1%
CC(=O)N(C)c1ccc(NS(=O)(=O)Cc2ccccc2)cc1	-0.5%	-6.9%	-0.3%	-13.2%	-22.5%	?
CCN(CC)CCCn1c(-c2ccccc2)nc2c(N(CCOC)CCOC)nc(C)nc21	-2.6%	1.9%	-0.1%	21.3%	8.6%	1.2%
CCN1C(=O)/C(=C2\C=Cc3ccccc3N2CC)SC1=S	.	.	.	.	-11.1%	.
O=C(c1cc(-c2cccs2)on1)N1CCc2ccccc2C1	19.1%	-2.5%	-3.4%	4.4%	.	-9.0%
CC1=C(C(=O)Nc2ccccc2)C(c2ccc(O)cc2)N2C(=O)CSC2=N1 (stereo not drawn)	.	.	.	.	-2.8%	.
COc1ccc(-c2cc(=O)c3ccccc3s2)cc1	6.6%	-3.1%	5.6%	25.1µM*	-1.3%	?
CC(C)N1C(=O)CCC1C(=O)N1CCC(Cc2ccccc2)CC1 (stereo not drawn)	-1.7%	-1.3%	-0.7%	2.1%	.	1.0%
c1ccc2c(c1)nnn1c3ccccc3nc21	8.6%	-3.3%	-0.9%	7.94µM*	-12.2%	-1.1%
Cc1occc1C(=O)Nc1ccc2ccccc2c1	-0.5%	2.5%	0.7%	10µM*	-8.3%	?
Cc1nc(N2CCOCC2)c2nc(-c3ccccc3)n(CCCN(C)C)c2n1	-1.1%	0.2%	0.8%	23.8%	8.8%	1.5%
Cc1ccc(S(=O)(=O)CCc2nnc(NC(=O)c3cnccn3)s2)cc1	-5.8%	1.7%	-1.7%	1.8%	-7.0%	-1.4%
COc1ccc2nc(SCC(=O)N3CCCCCC3)c(C#N)cc2c1	5.7%	.	?	1.0%	-11.9%	-15.6%
CC(C)CC(=O)Nc1ccc(-c2cn3ccsc3n2)cc1	-9.4%	-1.6%	0.0%	12.6µM*	-0.4%	-7.5%
O=C(O)/C=C/c1cccc(B(O)O)c1	.	0.0%	-2.2%	.	4.0%	10.9%
CCOC(=O)c1c(C)[nH]c(C(=O)CN2CCOCC2)c1C	-0.6%	0.3%	-0.1%	8.5%	-1.5%	-7.4%
Cc1ccc(S(=O)(=O)Nc2nc3ccccc3nc2N2CCN(c3ccccc3F)CC2)cc1	.	.	.	.	-8.0%	.
CCCS(=O)(=O)c1c(S(=O)(=O)CCC)c2c(C)cccn2c1C(=O)OC	.	.	.	.	-14.0%	.

Source: PubChem (National Center for Advancing Translational Sciences (NCATS))
